Results reported in PubChem BioAssay (NCI).
Compounds without any hit were thinned out: in the full panel of roughly 83,000, 20% have a hit.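 Assay: single dose, 48 h. Readout: percent growth (0 = no net growth; negative = cell death). Active: <10.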 Values without a mark were called inactive. Calls of active or inactive are those of the source.

Key:
Test in all cases: NCI-60 one-dose screen, 48 h (100 = growth as untreated, 0 = no growth, -100 = all killed)
Conditions in all cases: 10 µM unless noted
NCI-H23 lung = tested on: NCI-H23 lung
NCI-H226 lung = tested on: NCI-H226 lung
NCI-H322M lung = tested on: NCI-H322M lung
HOP-62 NSCLC = tested on: HOP-62 NSCLC
NCI-H460 lung = tested on: NCI-H460 lung
NCI-H522 lung = tested on: NCI-H522 lung
A549/ATCC NSCLC = tested on: A549/ATCC NSCLC
786-0 renal = tested on: 786-0 renal
COLO 205 colon = tested on: COLO 205 colon
DU-145 prostate = tested on: DU-145 prostate
K-562 leukemia = tested on: K-562 leukemia
MALME-3M melanoma = tested on: MALME-3M melanoma
MDA-MB-231 breast = tested on: MDA-MB-231 breast
RXF 393 renal = tested on: RXF 393 renal
SF-268 CNS = tested on: SF-268 CNS
SF-295 CNS = tested on: SF-295 CNS
SF-539 CNS = tested on: SF-539 CNS
UACC-257 melanoma = tested on: UACC-257 melanoma
M14 melanoma = tested on: M14 melanoma

| SMILES | growth (NCI-H23 lung) | growth (NCI-H226 lung) | growth (NCI-H322M lung) | growth (HOP-62 NSCLC) | growth (NCI-H460 lung) | growth (NCI-H522 lung) | growth (A549/ATCC NSCLC) | growth (786-0 renal) | growth (COLO 205 colon) | growth (DU-145 prostate) | growth (K-562 leukemia) | growth (MALME-3M melanoma) | growth (MDA-MB-231 breast) | growth (RXF 393 renal) | growth (SF-268 CNS) [%] | growth (SF-295 CNS) | growth (SF-539 CNS) | growth (UACC-257 melanoma) | growth (M14 melanoma) |
| --- | --- | --- | --- | --- | --- | --- | --- | --- | --- | --- | --- | --- | --- | --- | --- | --- | --- | --- | --- |
| Cc1ccc(C)c2c1SC1=NNC(Oc3ccc(Cl)cc3)=C(C#N)C(=N)N12 | 92.7% | 94.2% | 101% | 103% | 99.9% | 87.9% | 108% | 110% | 105% | 112% | 95.1% | 123% | 99.6% | 118% | 113 | 93.7% | 103% | 101% | 107% |
| CN1CCC2(CC1)N=C(SCC(=O)Nc1cnc3ccccc3c1)C(c1ccc(Br)cc1)=N2 | 63.5% | 57.6% | 50.8% | 38.9% | 3.34% (active) | -17.5% (active) | 24.2% | -81.7% (active) | -76.2% (active) | 21.8% | -61.5% (active) | -75.5% (active) | -40.5% (active) | 24.3% | 35.9 | 28% | 51.6% | -61.2% (active) | -83.8% (active) |
| CC(=O)c1ccc(Br)c([N+](=O)[O-])c1 | 106% | 112% | 107% | 109% | 109% | 27.6% | 100% | 95.4% | 127% | 113% | 89.7% | 98.6% | 117% | 113% | 117 | 96.9% | 107% | 111% | 97.2% |
| CCCC(CCC)(C(N)=O)C(=O)O | 105% | 98.5% | 111% | 98.6% | 115% | 97.2% | 97.8% | 113% | 106% | 108% | 120% | 111% | 116% | 124% | 102 | 107% | 120% | 102% | 108% |
| C=C(C)[C@@H]1CC[C@]2(C(=O)O)CC[C@]3(C)[C@H](CC[C@@H]4[C@@]5(C)C[C@@H](CC#Cc6ccc(C(C)=O)s6)[C@H](O)C(C)(C)[C@@H]5CC[C@]43C)[C@@H]12 | 60.9% | 77.1% | 41.3% | 50% | 42.7% | 26% | 6.44% (active) | 58.6% | 59.5% | 57.2% | 34.7% | 82.6% | 91.9% | 74.3% | 61.6 | 48.9% | 83.4% | 40.2% | 76% |
| C(=Nc1ccc(-c2ccc(N=Cc3ccccc3)cc2)cc1)c1ccccc1 | 101% | 97.4% | 103% | 101% | 116% | 70% | 93.8% | 104% | 117% | 118% | 95.4% | 94.6% | 88.2% | 113% | 105 | 99.2% | 107% | 109% | 104% |
| O=c1oc2ccccc2cc1-c1cc(-c2ccc(-c3cc(-c4cc5ccccc5oc4=O)nc(-c4cc5ccccc5oc4=O)c3)cc2)cc(-c2cc3ccccc3oc2=O)n1 | 98.5% | 97.8% | 108% | 93.3% | 106% | 97% | 101% | 107% | 103% | 107% | 94.8% | 98.3% | 94.4% | 118% | 104 | 111% | 93.2% | 103% | 103% |
| CO[C@H](C(=O)[C@@H](O)[C@@H](C)O)[C@@H]1Cc2cc3cc(O[C@H]4C[C@@H](O[C@H]5C[C@@H](O)[C@H](O)C(C)O5)[C@H](O)C(C)O4)c(C)c(O)c3c(O)c2C(=O)[C@H]1O[C@H]1C[C@@H](O[C@H]2C[C@@H](O[C@H]3C[C@](C)(O)C(=O)C(C)O3)[C@@H](O)C(C)O2)[C@H](O)C(C)O1 (some centres not stated) | -7.26% (active) | 1.78% (active) | 7.31% (active) | -2.07% (active) | 4.88% (active) | -31.9% (active) | 4.12% (active) | 4.11% (active) | -52.4% (active) | 9.76% (active) | 9.26% (active) | -26.8% (active) | 10.6% | -54.2% (active) | 16.4 | 6.84% (active) | 0.369% (active) | -27.4% (active) | -27% (active) |
